This is an account of results in PubChem BioAssay.

The structures appear in SMILES notation.

Sequence of Fibroblast growth factor 2 (Homo sapiens) (P09038 whole entry, looked up): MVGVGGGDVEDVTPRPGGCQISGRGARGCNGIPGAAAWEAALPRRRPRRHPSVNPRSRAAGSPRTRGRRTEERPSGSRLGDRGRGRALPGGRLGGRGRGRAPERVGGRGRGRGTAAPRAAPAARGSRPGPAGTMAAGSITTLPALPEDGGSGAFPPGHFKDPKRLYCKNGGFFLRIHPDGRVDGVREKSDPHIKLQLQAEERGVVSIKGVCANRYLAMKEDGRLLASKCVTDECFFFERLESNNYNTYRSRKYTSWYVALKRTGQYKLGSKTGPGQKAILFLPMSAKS

The assay addresses Fibroblast growth factor 2 (Homo sapiens) (UniProt P09038). Briefly: FGF2 binders on small-molecule microarrays, primary screen, biochemical, small-molecule microarray, 635/667 nm fluorescence (AID 1133). To be noted: small-molecule microarray binding, FGF2, fluorescence 635/667; higher = more signal.
Compound `O=[N+]([O-])c1ccc(C[n+]2ccc3ccc(O)cc3c2)o1` displayed a composite z-score of 0.227.

`O=C1O[C@@H](c2ccccc2)[C@@H](c2ccccc2)N2[C@@H](c3ccccc3OCCO)[C@]3(C(=O)Nc4ccc(C#CC5=CCCCC5)cc43)[C@@H](C(=O)O)[C@H]12`: the composite z-score is 0.301.

Turning to `CCC#CCN(Cc1ccccc1Br)[C@H](/C=C/c1ccccc1)[C@@H](O)Cc1ccccc1`, the composite z-score is -1.48.

As to `COCCOC(=O)N1C(=O)[C@@]2(c3cc(C#CC4(O)CCCCCC4)ccc31)[C@H](C(=O)N1CCCCCCC1)[C@H]1C(=O)O[C@H](c3ccccc3)[C@H](c3ccccc3)N1[C@@H]2c1ccc(O)cc1`, the composite z-score was determined as 0.536.

As to `C[N+](C)(C)CCCCNC(=O)[C@@H]1C[C@@H]2C(=O)N3CCC[C@H]3C(=O)N2[C@@H]1c1cccc(OCCO)c1`, the composite z-score stood at 1.73.

Regarding `C=CCN1C(=O)[C@]2(O[C@H](CCn3cc(CCO)nn3)[C@@H]([Si](C)(C)c3ccc(OC)cc3)[C@@H]2C)c2cc(NC(=O)c3ccc(OC)cc3)ccc21`, the composite z-score amounted to 1.2.

Regarding `CO[C@H]1COC(=O)[C@@H](Cc2ccccc2)NC(=O)[C@@H](C)COC(=O)CC=C[C@@H]1C`, the composite z-score was found to be 1.01.

`O=C1C2C=CC(C(O)c3ccccc3)N(n3cnnc3)C2C(=O)N1Cc1ccccc1` (stereo unspecified) had a composite z-score of -0.0128.

Compound `C=C(COC)/C(=C/C[C@@H](OC(=O)c1ccncc1)c1ccc(OCCO)cc1)c1cc(C(=O)OC)ccc1OC` displayed a composite z-score of 0.334.

For the compound `O=C1C[C@@](C(=O)NCCN2CCOCC2)(c2ccc([N+](=O)[O-])cc2)[C@@H](c2ccc(CO)cc2)N1C1CCCCC1`, the composite z-score stood at 1.22.

In turn, `COc1ccc(NN2C(C(O)c3cc(OC)c(OC)c(OC)c3)C=CC3C(=O)N(C4CCCCC4)C(=O)C32)cc1` (stereo unspecified) came in with a composite z-score of -0.418.

As to `C=C(C)[C@@H]1CC=C(C(O)C2C=CC3C(=O)NC(=O)C3N2Nc2ccccn2)CC1` (stereo partly specified), the composite z-score was determined as 1.92.

For `O=C1OCCC/C=C\[C@H]2OC34C=CCN(CCN5CCOCC5)C(=O)[C@H]3N(CCCCCO)C(=O)[C@@H]4C12` (stereo partly specified), the composite z-score was -0.821.

Turning to `NC(=O)NCC#Cc1ccc2c(c1)[C@]1(C(=O)N2)[C@H](C(N)=O)[C@H]2C(=O)O[C@H](c3ccccc3)[C@H](c3ccccc3)N2[C@@H]1c1ccccc1OCCO`, the composite z-score stood at 0.66.

As to `COc1ccc([Si](C)(C)[C@H]2[C@H](CCO)O[C@@]3(C(=O)N(Cc4ccccc4)c4ccc(N5C(=O)c6cccc7cccc5c67)cc43)[C@@H]2C)cc1`, the composite z-score was -0.751.

On to `CN(C)c1ccc(C(O)C2C=CC3C(=O)NC(=O)C3N2Nc2ccc(Cl)cc2Cl)cc1` (stereo unspecified), for which the composite z-score was -0.785.

On to `COC(=O)C(CC#Cc1ccc2c(c1)[C@]1(C(=O)N2)[C@H](C(=O)N2CCCCCCC2)[C@H]2C(=O)O[C@H](c3ccccc3)[C@H](c3ccccc3)N2[C@@H]1c1ccc(O)cc1)C(=O)OC`, for which the composite z-score is -1.1.

Take `C=CCNC(=O)[C@@H]1[C@H]2C(=O)O[C@H](c3ccccc3)[C@H](c3ccccc3)N2[C@H](c2ccc(OCCO)cc2)[C@@]12C(=O)N(C(=O)OCCOC)c1ccc(C#CC3(O)CCCCCC3)cc12`: the composite z-score was determined as 0.833.

As for `CC(C)[Si]1(C(C)C)O[C@@H](c2ccccc2)c2cc(C3CC3)nc(-c3ccc(Oc4ccccc4)cc3)c21`, the composite z-score was -0.192.

For the compound `[N-]=[N+]=NCc1ccccc1C[C@]1(C(=O)N2CCCCC2)N=C(c2ccc(OCCCO)cc2)O[C@H]1c1ccccc1CN=[N+]=[N-]`, the composite z-score was -0.369.

Compound `Cc1ccc(N2C(=O)c3ccccc3[C@@H](C(=O)NCC(F)(F)F)[C@@H]2c2ccc(CO)cc2)nc1` yielded a composite z-score of -0.59.

Regarding `CC(C)N1CC=CC23O[C@@H]4/C=C\CCCOC(=O)C4[C@H]2C(=O)N(CCO)[C@@H]3C1=O` (stereo partly specified), the composite z-score was -0.635.

`O=C(NCC(F)(F)F)[C@@H]1c2ccccc2C(=O)N(Cc2ccccc2Cl)[C@H]1c1ccc(CO)cc1` had a composite z-score of -0.434.

`C=CCNC(=O)[C@H]1[C@@H]2C(=O)O[C@@H](c3ccccc3)[C@@H](c3ccccc3)N2[C@@H](c2ccccc2OCCO)[C@]12C(=O)N(C(=O)OCCOC)c1ccc(C#CCC(C(=O)OC)C(=O)OC)cc12` gave a composite z-score of 1.06.

In the case of `C[C@@H]1C=CCC(=O)OC[C@H]2O[C@@H](C=C[C@@H]2O)[C@H](C)C=CCC(=O)OC[C@H]2O[C@H]1C=C[C@@H]2O`, the composite z-score is 1.83.

In turn, `Cc1ccc(S[C@]2(C(=O)NCCN3CCOCC3)CC(=O)N(C3Cc4ccccc4C3)[C@@H]2c2ccc(CO)cc2I)cc1` yielded a composite z-score of -1.41.

In the case of `CC(C)CNC(=O)[C@@]1(C)c2ccccc2C(=O)N(Cc2ccc(OC(F)(F)F)cc2)[C@H]1c1ccc(CO)cc1`, the composite z-score turned out to be 0.192.

The compound `CO[C@H]1COC(=O)CC=C[C@@H](C)COC(=O)[C@@H](C)NC(=O)CC=C[C@@H]1C` came in with a composite z-score of 2.02.

`C=C[C@H](OC)[C@@H](OC(=O)Nc1ccc(SC)cc1)c1ccc(O)c(F)c1` came in with a composite z-score of 0.781.

For the compound `[N-]=[N+]=NCc1ccccc1C[C@@]1(C(=O)N2CCOCC2)N=C(c2ccc(OCCCO)cc2)O[C@@H]1c1ccccc1N=[N+]=[N-]`, the composite z-score came out at 0.267.

For `[N-]=[N+]=NCc1ccccc1C[C@@]1(C(=O)O)N=C(c2ccc(OCCCO)cc2)O[C@@H]1c1ccccc1N=[N+]=[N-]`, the composite z-score is -0.316.

`CSCC[C@@H]1NC(=O)CC=C[C@@H](C)COC(=O)[C@H](CCSC)NC(=O)CC=C[C@@H](C)COC1=O` came in with a composite z-score of 0.296.

Take `C=C(COC)/C(=C/C[C@@H](OC(C)=O)c1cccc(OCCO)c1)c1cc(C(=O)OC)ccc1OC`: the composite z-score came to 0.202.

As for `CCOC(=O)C[C@H]1[C@H](OC(=O)c2cc3ccccc3oc2=O)[C@@H](NC(=O)C2CCCCC2)c2cc(OCCCO)ccc2N1C(=O)c1ccc2ccccc2n1`, the composite z-score was determined as 0.324.

On to `C=C(COC)C(=O)CC[C@H](OC(=O)c1ccccc1-c1ccccc1C(=O)O)c1cccc(OCCO)c1`, for which the composite z-score worked out at 2.11.

On to `C=CC[C@]1(C(=O)OC)N=C(c2ccc(OCCCO)cc2)O[C@H]1c1ccccc1CN=[N+]=[N-]`, for which the composite z-score was determined as 0.172.
